For eleven compounds, Percent Effect results are on record in ChEMBL document CHEMBL3988442, “University of Dundee, Small-Polar-MMV Screening Library” (2021).

Holding throughout (parameters): scale not given: direction of the effect not stated beside the values
Experiment [1] deals with Protein translocase subunit SecA (Escherichia coli (strain K12)) (UniProt P10408). In words: Assay to Identify E. coli SecA ATPase Inhibitors. The format is functional. The note with it: 30 µM.
The target of experiment [2] is T1, Ubiquitin-activating enzyme e1, putative (Leishmania donovani (strain BPK282A1)) (UniProt E9BSI1).
T1 sequence (whole entry): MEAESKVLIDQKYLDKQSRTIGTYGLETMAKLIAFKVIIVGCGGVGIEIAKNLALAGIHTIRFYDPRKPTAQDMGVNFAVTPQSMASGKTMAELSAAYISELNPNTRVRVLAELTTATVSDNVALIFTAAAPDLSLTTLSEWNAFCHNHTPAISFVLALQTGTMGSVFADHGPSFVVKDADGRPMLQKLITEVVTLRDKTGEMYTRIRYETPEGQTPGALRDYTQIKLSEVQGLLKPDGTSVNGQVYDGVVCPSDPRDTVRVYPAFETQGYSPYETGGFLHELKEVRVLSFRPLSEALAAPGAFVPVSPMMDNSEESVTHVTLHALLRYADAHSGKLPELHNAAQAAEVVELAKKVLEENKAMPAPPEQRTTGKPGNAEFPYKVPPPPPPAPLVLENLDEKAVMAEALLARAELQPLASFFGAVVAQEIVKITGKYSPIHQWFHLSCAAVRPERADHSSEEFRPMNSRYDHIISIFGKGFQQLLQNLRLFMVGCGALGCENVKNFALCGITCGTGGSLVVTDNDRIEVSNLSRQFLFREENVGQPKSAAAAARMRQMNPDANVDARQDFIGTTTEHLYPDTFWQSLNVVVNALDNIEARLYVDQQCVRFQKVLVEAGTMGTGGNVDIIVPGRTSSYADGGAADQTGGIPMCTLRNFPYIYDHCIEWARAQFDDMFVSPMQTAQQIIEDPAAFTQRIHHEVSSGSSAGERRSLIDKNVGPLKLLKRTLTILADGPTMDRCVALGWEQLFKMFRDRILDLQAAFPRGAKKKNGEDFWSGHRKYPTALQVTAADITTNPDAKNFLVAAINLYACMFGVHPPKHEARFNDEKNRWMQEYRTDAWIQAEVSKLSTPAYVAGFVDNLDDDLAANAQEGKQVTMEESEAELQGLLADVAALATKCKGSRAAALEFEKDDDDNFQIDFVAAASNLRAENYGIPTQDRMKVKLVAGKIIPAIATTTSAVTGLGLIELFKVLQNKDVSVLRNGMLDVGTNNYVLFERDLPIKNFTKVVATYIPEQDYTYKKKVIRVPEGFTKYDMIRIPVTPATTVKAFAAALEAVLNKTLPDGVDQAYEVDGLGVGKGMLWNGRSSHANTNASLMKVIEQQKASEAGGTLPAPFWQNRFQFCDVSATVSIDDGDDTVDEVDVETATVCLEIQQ
The experiment in a line: Leishmania donovani Ubiquitin Activating Enzyme (LdE1). The format is functional. The note with it: 30 µM.

Experiment [3] concerns the target AMP-activated protein kinase, AMPK (Homo sapiens) (UniProt P54646+O43741+P54619+Q9UGJ0+Q9Y478+Q13131+Q9UGI9). The experiment in a line: AMP-dependent Kinase enzyme assay. An in vitro enzyme assay that detects ADP turnover that is directly proportional to AMPK activity. This uses naive AMPK that is activated during the assay with MK-8722. It counts as functional. The following applies: 30 µM.

Experiment [4] deals with Sialic acid-binding Ig-like lectin 9 (Homo sapiens) (UniProt Q9Y336). In words: Hs-Siglec9 ALPHAscreen SOP 20170721. The following applies: 10 µM. Background: In Alpha technology, singlet oxygen from a donor bead excites a nearby acceptor bead.
Chain of Sialic acid-binding Ig-like lectin 9 (Homo sapiens) (Q9Y336 whole entry): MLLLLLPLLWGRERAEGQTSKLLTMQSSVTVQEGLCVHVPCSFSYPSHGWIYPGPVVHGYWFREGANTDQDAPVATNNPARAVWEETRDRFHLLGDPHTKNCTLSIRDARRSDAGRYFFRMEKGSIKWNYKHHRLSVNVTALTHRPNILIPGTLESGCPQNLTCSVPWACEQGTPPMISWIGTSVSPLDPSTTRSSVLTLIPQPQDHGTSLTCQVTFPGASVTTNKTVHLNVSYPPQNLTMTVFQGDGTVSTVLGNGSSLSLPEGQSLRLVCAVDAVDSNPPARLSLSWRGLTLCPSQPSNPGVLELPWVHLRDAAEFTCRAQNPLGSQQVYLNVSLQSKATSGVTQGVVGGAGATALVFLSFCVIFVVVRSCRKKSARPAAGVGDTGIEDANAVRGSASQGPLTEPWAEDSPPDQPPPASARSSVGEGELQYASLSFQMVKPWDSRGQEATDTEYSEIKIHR
In another experiment the test system is Trypanosoma cruzi. The experiment in a line: Trypanosoma cruzi phosphomannomutase and mannose-1-phosphate guanylyltransferase assay. It counts as functional. The note with it: 10 µM.
Experiment [5] addresses T2, Arginase-2, mitochondrial (Homo sapiens) (UniProt P78540).
T2 sequence (whole entry): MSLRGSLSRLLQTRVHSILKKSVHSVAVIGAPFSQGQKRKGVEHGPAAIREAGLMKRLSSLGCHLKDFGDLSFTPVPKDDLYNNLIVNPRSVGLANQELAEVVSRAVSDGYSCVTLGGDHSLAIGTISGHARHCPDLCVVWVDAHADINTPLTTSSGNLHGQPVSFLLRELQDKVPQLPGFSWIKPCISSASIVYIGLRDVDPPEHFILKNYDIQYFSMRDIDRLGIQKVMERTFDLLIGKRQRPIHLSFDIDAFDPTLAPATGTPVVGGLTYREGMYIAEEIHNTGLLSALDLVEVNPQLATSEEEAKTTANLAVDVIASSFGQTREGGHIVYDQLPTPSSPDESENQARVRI
The experiment in a line: in vitro enzyme assay to detect the production of urea directly proportional to the activity of Arginase II. Further: in the data most compounds retested in dose-response had high values. It counts as functional. The note with it: 33.3 µM.

Experiment [6] concerns the target T3, Proteasome subunit beta (Trypanosoma cruzi) (UniProt O96673).
T3 sequence (whole entry): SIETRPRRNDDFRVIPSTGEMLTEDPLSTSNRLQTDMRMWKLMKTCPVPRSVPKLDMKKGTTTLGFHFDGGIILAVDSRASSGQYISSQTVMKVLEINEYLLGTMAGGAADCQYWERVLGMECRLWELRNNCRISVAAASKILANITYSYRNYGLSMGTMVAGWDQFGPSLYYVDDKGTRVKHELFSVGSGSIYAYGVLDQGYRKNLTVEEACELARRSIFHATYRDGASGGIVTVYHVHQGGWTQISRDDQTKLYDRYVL
In words: Trypanosoma cruzi proteasome chymotrypsin-like activity (TcProtChymo) assay. Further: in the data most compounds retested in dose-response had high values. The following applies: 9.37 µM. It counts as functional.

The species entered for a further experiment is Homo sapiens. The experiment in a line: To identify inhibition of the IFN signalling (Jak-Stat) pathway via expression of an eGFP reporter gene under the control of an IFN-stimulated response element (ISRE) containing MxA promoter. The format is functional. The note with it: 30 µM. Background: A reporter such as luciferase makes a cellular process visible.

The target in experiment [7] is T4, Tyrosyl-tRNA synthetase, putative (Trypanosoma cruzi (strain CL Brener)) (UniProt Q4DSP6).
T4 sequence (whole entry): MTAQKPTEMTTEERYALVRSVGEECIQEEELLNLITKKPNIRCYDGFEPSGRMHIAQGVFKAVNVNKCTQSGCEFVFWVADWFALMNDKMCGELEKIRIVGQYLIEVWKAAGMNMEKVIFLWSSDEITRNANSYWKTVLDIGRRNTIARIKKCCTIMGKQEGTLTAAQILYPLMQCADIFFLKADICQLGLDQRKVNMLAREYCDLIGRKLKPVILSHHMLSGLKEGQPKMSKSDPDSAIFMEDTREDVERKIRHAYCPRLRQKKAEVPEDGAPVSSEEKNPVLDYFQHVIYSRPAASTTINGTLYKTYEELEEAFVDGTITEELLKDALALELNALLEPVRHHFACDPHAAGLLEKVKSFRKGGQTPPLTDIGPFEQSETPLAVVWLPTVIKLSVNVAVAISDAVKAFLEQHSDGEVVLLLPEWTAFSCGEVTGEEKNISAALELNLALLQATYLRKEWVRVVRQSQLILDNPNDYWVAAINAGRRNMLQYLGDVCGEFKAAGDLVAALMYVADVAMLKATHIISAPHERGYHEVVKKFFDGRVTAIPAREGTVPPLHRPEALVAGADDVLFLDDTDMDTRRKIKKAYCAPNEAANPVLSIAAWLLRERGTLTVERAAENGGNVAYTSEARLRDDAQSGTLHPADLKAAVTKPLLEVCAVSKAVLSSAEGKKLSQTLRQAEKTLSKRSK
The experiment in a line: Trypanosoma cruzi tyrosyl tRNA synthetase (TcYRS) _High Tyrosine SOP. Further: in the data most compounds retested in dose-response had high values. It counts as functional. The note with it: 30 µM.

The target of experiment [8] is T4, Tyrosyl-tRNA synthetase, putative (Trypanosoma cruzi (strain CL Brener)). In words: Trypanosoma cruzi tyrosyl tRNA synthetase (TcYRS) SOP. The format is functional. The note with it: 30 µM.
The target of experiment [9] is Chromo domain-containing protein 1 (Saccharomyces cerevisiae (strain ATCC 204508 / S288c) (Baker's yeast)) (UniProt P32657). The experiment in a line: ScCHD-1 Enzyme Inhibition Assay. Further: in the data most compounds retested in dose-response had high values. It counts as functional. The note with it: 30 µM.
Chain of Chromo domain-containing protein 1 (Saccharomyces cerevisiae (strain ATCC 204508 / S288c) (Baker's yeast)) (P32657 whole entry, the tested form may be a part): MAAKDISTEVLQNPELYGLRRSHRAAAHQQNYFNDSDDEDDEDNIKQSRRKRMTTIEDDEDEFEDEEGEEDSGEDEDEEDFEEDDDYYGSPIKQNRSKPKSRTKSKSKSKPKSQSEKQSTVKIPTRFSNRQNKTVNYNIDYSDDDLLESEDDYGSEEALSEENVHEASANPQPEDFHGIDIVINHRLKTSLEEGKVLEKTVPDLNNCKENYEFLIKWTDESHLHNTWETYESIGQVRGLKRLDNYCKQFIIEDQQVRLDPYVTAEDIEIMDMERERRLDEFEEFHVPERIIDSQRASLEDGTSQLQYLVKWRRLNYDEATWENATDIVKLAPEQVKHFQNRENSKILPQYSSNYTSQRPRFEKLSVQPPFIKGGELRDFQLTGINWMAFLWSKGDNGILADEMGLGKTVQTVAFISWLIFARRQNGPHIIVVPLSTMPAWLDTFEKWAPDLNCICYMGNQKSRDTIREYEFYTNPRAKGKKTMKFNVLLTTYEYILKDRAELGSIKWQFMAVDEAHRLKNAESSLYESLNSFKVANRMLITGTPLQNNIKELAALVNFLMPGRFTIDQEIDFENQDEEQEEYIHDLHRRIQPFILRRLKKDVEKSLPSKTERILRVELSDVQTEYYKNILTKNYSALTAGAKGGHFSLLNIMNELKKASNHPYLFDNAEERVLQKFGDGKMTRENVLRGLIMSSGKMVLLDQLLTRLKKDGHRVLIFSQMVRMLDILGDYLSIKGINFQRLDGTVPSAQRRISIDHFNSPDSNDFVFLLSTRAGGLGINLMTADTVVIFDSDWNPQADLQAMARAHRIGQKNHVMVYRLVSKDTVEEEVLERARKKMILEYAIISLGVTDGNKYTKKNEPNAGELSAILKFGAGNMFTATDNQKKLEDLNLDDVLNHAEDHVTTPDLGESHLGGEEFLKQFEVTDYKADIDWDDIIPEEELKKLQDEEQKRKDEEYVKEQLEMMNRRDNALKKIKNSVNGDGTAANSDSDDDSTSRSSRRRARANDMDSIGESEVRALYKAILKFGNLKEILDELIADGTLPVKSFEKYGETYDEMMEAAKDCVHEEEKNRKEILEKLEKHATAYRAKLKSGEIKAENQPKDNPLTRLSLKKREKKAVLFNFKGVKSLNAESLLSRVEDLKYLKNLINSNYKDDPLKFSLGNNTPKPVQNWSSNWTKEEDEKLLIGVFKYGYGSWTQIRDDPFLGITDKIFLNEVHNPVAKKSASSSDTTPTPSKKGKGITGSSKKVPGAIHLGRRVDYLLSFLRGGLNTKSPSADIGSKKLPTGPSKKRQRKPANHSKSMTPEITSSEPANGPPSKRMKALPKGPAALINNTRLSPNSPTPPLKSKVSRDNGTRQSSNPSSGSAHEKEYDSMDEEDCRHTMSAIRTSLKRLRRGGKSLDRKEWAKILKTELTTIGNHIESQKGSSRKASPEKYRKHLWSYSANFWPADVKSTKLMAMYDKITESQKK

For some of these results: Measured potencies and affinities stand elsewhere.

Chain of Protein translocase subunit SecA (Escherichia coli (strain K12)) (P10408 whole entry): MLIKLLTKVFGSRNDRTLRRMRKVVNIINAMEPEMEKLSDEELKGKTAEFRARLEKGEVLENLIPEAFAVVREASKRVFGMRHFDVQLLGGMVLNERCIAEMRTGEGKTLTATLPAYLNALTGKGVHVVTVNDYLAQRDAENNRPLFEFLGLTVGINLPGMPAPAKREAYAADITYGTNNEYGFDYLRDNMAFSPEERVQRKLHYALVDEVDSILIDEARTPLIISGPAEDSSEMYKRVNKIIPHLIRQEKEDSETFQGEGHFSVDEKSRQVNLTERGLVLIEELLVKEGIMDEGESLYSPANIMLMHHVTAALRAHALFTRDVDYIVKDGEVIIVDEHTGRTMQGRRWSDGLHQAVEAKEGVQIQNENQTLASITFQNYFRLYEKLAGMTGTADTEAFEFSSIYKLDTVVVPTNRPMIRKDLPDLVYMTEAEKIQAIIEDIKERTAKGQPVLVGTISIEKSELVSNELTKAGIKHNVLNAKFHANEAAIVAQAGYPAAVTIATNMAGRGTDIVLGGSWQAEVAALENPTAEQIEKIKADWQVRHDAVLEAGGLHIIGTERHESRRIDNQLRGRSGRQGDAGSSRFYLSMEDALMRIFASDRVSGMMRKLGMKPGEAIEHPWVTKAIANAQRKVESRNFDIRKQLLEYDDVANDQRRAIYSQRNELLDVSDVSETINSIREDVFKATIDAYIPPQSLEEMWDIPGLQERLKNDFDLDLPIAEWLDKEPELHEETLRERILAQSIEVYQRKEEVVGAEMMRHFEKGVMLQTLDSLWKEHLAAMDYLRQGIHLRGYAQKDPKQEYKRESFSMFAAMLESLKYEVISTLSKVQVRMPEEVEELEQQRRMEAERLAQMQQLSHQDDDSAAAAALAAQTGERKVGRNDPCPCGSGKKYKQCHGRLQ

As to `O=C(NC1CCC1)[C@@H]1C[C@@H]2CCN(Cc3cccs3)C[C@@H]2O1`, the Percent Effect in experiment [1] is -2.68%; in experiment [2], -2.67%; in experiment [3] it was 10.9%; in [4], -2.43%; with Trypanosoma cruzi it was -0.197%; in [5] it was 2.56%. The Percent Effect in experiment [6] was 7.67%; in the experiment listed under Homo sapiens it was 28.3%; in [7], 3.19%; in experiment [8], 11.5%; in experiment [9], -2.54%.

Take `CCCc1cc(NC2CCc3ncnn3C2)n2ncnc2n1` (stereo unspecified): the Percent Effect in [1] was -4.43%; in experiment [2], 5.48%; in [3], 7.3%; in experiment [4], -5.57%; with Trypanosoma cruzi, -2.74%; in experiment [5] it was -0.455%. The Percent Effect in experiment [6] was 10.1%; in the experiment filed under Homo sapiens it was 17.2%; in experiment [7] it was 2.15%; in [8] it was 7.5%; in experiment [9], -3.04%.

Turning to `Cc1occc1C(=O)N1CCC[C@]2(C[C@@H](OCc3ccncc3)CO2)C1`, the Percent Effect in [1] is 0.103%; in experiment [2], 10.7%; in [3], 1.3%; in [4], 1.1%; with Trypanosoma cruzi, -1.16%; in experiment [5] it was -23.5%. The Percent Effect in [6] is 16.4%; in the experiment filed under Homo sapiens it was -0.395%; in [7], 7.29%; in experiment [8], 22.5%; in experiment [9], -5.63%.

As for `Cc1ccc(N2CC[C@H]3OCC[C@@]3(C(=O)NC(C)C)C2)nn1`, the Percent Effect was -2.37% in experiment [1]; 2.7% in experiment [2]; -2.16% in experiment [3]; 0.317% in [4]; 2.15% with Trypanosoma cruzi; 16.7% in experiment [5]. The Percent Effect is 6.85% in experiment [6]; 4.31% in the experiment filed under Homo sapiens; 6.93% in experiment [7]; 18.3% in experiment [8]; -5.52% in experiment [9].

Take `CN(CCc1ccccc1)C1CCCN(Cc2nccn2C)C1` (stereo unspecified): the Percent Effect is -4.99% in [1]; -39% in experiment [2]; -1.69% in [3]; 5.27% in experiment [4]; 8.36% in the experiment on Trypanosoma cruzi; 0% in experiment [5]. Further, the Percent Effect in experiment [6] was 9.48%; in the experiment listed under Homo sapiens it was -25.8%; in [7], 6.45%; in [8] it was 6.17%; in experiment [9], -8.68%.

`CC(C)c1nnc2n1CCN(CCCS(=O)(=O)c1ccccc1)C2`: the Percent Effect in experiment [1] is -2.39%; in experiment [2], 7.79%; in experiment [3] it was 4.29%; in [4] it was 7.26%; in the experiment with Trypanosoma cruzi, 6.18%; in [5] it was -4.27%. The Percent Effect is 7.94% in experiment [6]; 0.936% in the experiment filed under Homo sapiens; 1.94% in experiment [7]; 14.6% in experiment [8]; -8.88% in [9].

For the compound `Cc1ccc(NC2CCN(C(=O)c3cccc(F)c3F)CC2)nn1`, the Percent Effect in [1] was 0.567%; in experiment [2], -6.33%; in experiment [3] it was 2.51%; in experiment [4], 4.94%; with Trypanosoma cruzi, 0.308%; in experiment [5], -0.645%. Further, the Percent Effect in experiment [6] is 1.54%; in the experiment listed under Homo sapiens, 10.2%; in experiment [7] it was 4.17%; in experiment [8], 5.06%; in experiment [9], -24.5%.

For `Cc1ccccc1Cc1cnc(NC(=O)C2CNC(=O)N2)s1` (stereo unspecified), the Percent Effect was -3.2% in experiment [1]; 3.8% in experiment [2]; -1.9% in experiment [3]; 0.365% in experiment [4]; 2.36% in the experiment with Trypanosoma cruzi; -4.95% in experiment [5]. The Percent Effect in [6] was 13.7%; in the experiment listed under Homo sapiens it was 22.3%; in experiment [7] it was 2.08%; in [8] it was 15.2%; in experiment [9], -23.7%.

With `CN1CCN(C(=O)NC2CC2)Cc2cccnc21`, the Percent Effect was -0.328% in experiment [1]; 10.7% in experiment [2]; -1.13% in experiment [3]; 3.38% in experiment [4]; -1.35% in the experiment on Trypanosoma cruzi; -23.5% in experiment [5]. The Percent Effect in experiment [6] is 12%; in the experiment filed under Homo sapiens it was -4.24%; in [7] it was 6.25%; in experiment [8], 25%; in experiment [9] it was -7.54%.

Take `CN(Cc1cccc(O)c1)CC1CCCN(CCc2ccc(Cl)cc2)C1` (stereo unspecified): the Percent Effect in experiment [1] is -6.32%; in experiment [2], -13.5%; in experiment [3] it was 1.05%; in experiment [4], 9.76%; with Trypanosoma cruzi, 2.64%; in [5] it was 4.22%. For the same compound, the Percent Effect in experiment [6] was -2.32%; in the experiment filed under Homo sapiens, 27.2%; in experiment [7] it was 4.3%; in [8], 11.1%; in experiment [9], -0.68%.

For `O=C(NCc1nnc2n1CCCC2)N1CCc2ccccc2C1`, the Percent Effect is -3.86% in experiment [1]; 11.4% in experiment [2]; -3.15% in experiment [3]; 2.59% in [4]; -4% in the experiment with Trypanosoma cruzi; 4.09% in experiment [5]. Moreover, the Percent Effect in experiment [6] was 4.63%; in the experiment listed under Homo sapiens, 4.93%; in [7], 1.04%; in experiment [8], 12.7%; in experiment [9], -7.99%.
